Test systems include NCI-H23 lung; NCI-H226 lung; NCI-H322M lung; HOP-62 NSCLC; NCI-H460 lung; NCI-H522 lung; A549/ATCC NSCLC; 786-0 renal; COLO 205 colon; DU-145 prostate; K-562 leukemia; MALME-3M melanoma; MDA-MB-231 breast; RXF 393 renal; SF-268 CNS; SF-295 CNS; SF-539 CNS; UACC-257 melanoma; HCT-15 colon; M14 melanoma.
What all share (assay): NCI-60 one-dose screen, 48 h (100 = growth as untreated, 0 = no growth, -100 = all killed)
Common to all, as to conditions: 10 µM

About 83,000 compounds went through this panel and 20% of them were active in at least one assay; those are over-represented in the sample as a whole.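 In brief: 96-well plates, 48 h treatment, single concentration, percent growth endpoint.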 A number with no mark means an inactive call. Active and inactive are the calls of the source. Rule for the calls: active = growth percent below 10; inactive = the rest.

With `Cc1cc2c(C)c3cc(C)c(N)cc3nc2cc1N`, the growth in the test on NCI-H23 lung is 17.1%; with NCI-H226 lung, 10.1%; with NCI-H322M lung, -12.5% (active); in the test on HOP-62 NSCLC, 3.24% (active); with NCI-H460 lung it was -20.5% (active); in the test with NCI-H522 lung, -49.4% (active). Further, the growth with A549/ATCC NSCLC is 4.93% (active); in the test with 786-0 renal it was 28%; in the test with COLO 205 colon it was 1.41% (active); with DU-145 prostate it was 10.6%; in the test with K-562 leukemia it was 1.18% (active); in the test with MALME-3M melanoma, -3.24% (active). The growth with MDA-MB-231 breast was 20.3%; with RXF 393 renal it was 16.3%; in the test on SF-268 CNS it was 15.2%; with SF-295 CNS, 39.5%; in the test on SF-539 CNS it was 19.4%; in the test on UACC-257 melanoma it was 18.9%. Moreover, in the test on HCT-15 colon, the growth is 24.8%.
As to `CCCCCCCNc1nc(C=O)ncc1-c1ccc(C(F)(F)F)cc1`, the growth in the test on NCI-H23 lung is 99.8%; in the test with NCI-H226 lung, 98%; in the test with NCI-H322M lung, 84.4%; with HOP-62 NSCLC, 101%; in the test with NCI-H460 lung, 103%; in the test with NCI-H522 lung it was 80.1%. The growth in the test with A549/ATCC NSCLC is 96.4%; in the test on 786-0 renal, 97%; with COLO 205 colon, 95.8%; in the test on DU-145 prostate it was 106%; in the test on K-562 leukemia, 89.4%; with MALME-3M melanoma, 86.8%. Also, the growth in the test with MDA-MB-231 breast is 117%; with RXF 393 renal, 97%; in the test with SF-268 CNS, 98.8%; in the test on SF-295 CNS, 103%; in the test on SF-539 CNS it was 107%; in the test with UACC-257 melanoma it was 107%. Also, in the test with HCT-15 colon, the growth was 97.6%.
On to `COc1ccc(OC)c2c1C(=O)CC2C` (configuration not stated), for which the growth with NCI-H23 lung was 102%; in the test on NCI-H226 lung, 101%; with NCI-H322M lung, 96.5%; in the test on HOP-62 NSCLC, 101%; in the test with NCI-H460 lung, 104%; in the test on NCI-H522 lung, 110%. Further, the growth in the test on A549/ATCC NSCLC was 103%; with 786-0 renal it was 108%; in the test with COLO 205 colon, 106%; in the test with DU-145 prostate, 107%; in the test on K-562 leukemia, 116%; in the test on MALME-3M melanoma, 87%. In addition, the growth in the test on MDA-MB-231 breast is 100%; with RXF 393 renal, 98.3%; with SF-268 CNS it was 94.2%; with SF-295 CNS, 98%; with SF-539 CNS, 101%; in the test with UACC-257 melanoma it was 107%. In addition, the growth in the test on M14 melanoma is 112%; with HCT-15 colon, 110%.
On to `O=C1/C(=C/c2ccc([N+](=O)[O-])s2)Oc2ccccc21`, for which the growth in the test on NCI-H23 lung is -37% (active); in the test on NCI-H226 lung it was -0.59% (active); in the test on NCI-H322M lung it was -21.5% (active); in the test on HOP-62 NSCLC, 3.77% (active); in the test with NCI-H460 lung, -27.7% (active); in the test on NCI-H522 lung, -68.8% (active). The growth in the test on A549/ATCC NSCLC is -22.2% (active); in the test on 786-0 renal it was -37% (active); in the test with COLO 205 colon, -69.2% (active); in the test with DU-145 prostate, 4.99% (active); in the test with K-562 leukemia it was -14.5% (active); with MALME-3M melanoma, -60.9% (active). Further, the growth in the test on MDA-MB-231 breast is -70.3% (active); with RXF 393 renal it was -81.1% (active); with SF-268 CNS, -54.2% (active); in the test with SF-295 CNS, -37.4% (active); in the test with SF-539 CNS it was -77% (active); in the test with UACC-257 melanoma, -54.6% (active). The growth with M14 melanoma was -40.9% (active); in the test with HCT-15 colon, -15.5% (active).
For `CSC1=NCCCC1`, the growth in the test with NCI-H23 lung is 112%; with NCI-H226 lung it was 97.3%; in the test on NCI-H322M lung, 113%; in the test on HOP-62 NSCLC, 112%; in the test on NCI-H460 lung, 108%; in the test on NCI-H522 lung it was 102%. The growth in the test on A549/ATCC NSCLC was 102%; in the test with 786-0 renal it was 111%; with COLO 205 colon it was 113%; with DU-145 prostate, 118%; with K-562 leukemia, 104%; in the test with MALME-3M melanoma, 109%. Besides, the growth in the test with MDA-MB-231 breast is 123%; with RXF 393 renal, 108%; with SF-268 CNS it was 109%; in the test on SF-295 CNS it was 110%; with SF-539 CNS it was 111%; with UACC-257 melanoma, 100%. Moreover, the growth in the test with M14 melanoma was 108%; in the test with HCT-15 colon it was 101%.
With `c1ccc(CP(Cc2ccccc2)c2ccccc2)cc1`, the growth with NCI-H23 lung was 97.9%; in the test with NCI-H226 lung it was 105%; in the test with NCI-H322M lung, 87.3%; in the test on HOP-62 NSCLC, 99.4%; in the test on NCI-H460 lung, 112%; in the test on NCI-H522 lung it was 83.1%. Further, the growth is 97% in the test on A549/ATCC NSCLC; 93.5% in the test with 786-0 renal; 106% in the test on COLO 205 colon; 113% in the test on DU-145 prostate; 83.4% with K-562 leukemia; 82.3% in the test with MALME-3M melanoma. Further, the growth was 98.3% in the test on MDA-MB-231 breast; 113% in the test on RXF 393 renal; 110% in the test with SF-268 CNS; 82.4% in the test on SF-295 CNS; 110% in the test with SF-539 CNS; 95.5% in the test with UACC-257 melanoma. Further, the figures for the growth in the test with M14 melanoma and in the test with HCT-15 colon were 95.4% and 95.1%, respectively.
As to `COc1ccc(Oc2nc(NC3CCCC3)nc(Sc3ccc(OC)cc3)n2)cc1`, the growth in the test on NCI-H23 lung was 79.6%; in the test on NCI-H226 lung, 67.4%; with NCI-H322M lung it was 90.5%; in the test on HOP-62 NSCLC, 75.7%; in the test on NCI-H460 lung, 47.7%; with NCI-H522 lung, 66.9%. The growth in the test on A549/ATCC NSCLC is 72.8%; in the test on 786-0 renal it was 79.9%; in the test on COLO 205 colon, 82.2%; in the test on DU-145 prostate, 91.7%; in the test with K-562 leukemia, 53.3%; in the test with MALME-3M melanoma, 69.6%. The growth with MDA-MB-231 breast was 50.1%; in the test with RXF 393 renal, 74.1%; with SF-268 CNS, 55.6%; in the test on SF-295 CNS, 67.4%; in the test with SF-539 CNS, 83.4%; in the test on UACC-257 melanoma, 87.3%. The growth with HCT-15 colon was 43.9%.
With `CSc1nc(=O)n(Cc2ccc(Cl)cc2)c(=O)[nH]1`, the growth in the test with NCI-H23 lung was 100%; in the test on NCI-H226 lung, 108%; in the test on NCI-H322M lung, 127%; in the test on HOP-62 NSCLC, 92.1%; with NCI-H460 lung it was 108%; with NCI-H522 lung it was 90.7%. In addition, the growth in the test on A549/ATCC NSCLC is 99.1%; in the test with 786-0 renal, 101%; with COLO 205 colon, 104%; with DU-145 prostate, 104%; in the test with K-562 leukemia, 96.1%; in the test on MALME-3M melanoma it was 105%. Also, the growth in the test on MDA-MB-231 breast is 104%; with RXF 393 renal it was 115%; in the test with SF-268 CNS, 102%; with SF-295 CNS it was 146%; in the test with SF-539 CNS it was 101%; in the test with UACC-257 melanoma, 102%. Also, the growth is 106% in the test on M14 melanoma and 103% in the test on HCT-15 colon.

The values above are taken from PubChem BioAssay (NCI).
